Bioassay records as filed in PubChem BioAssay.
In the library only some 0.27% were active in any assay of this set; here they are far more common.
TRPV1 potentiator: enhances activation of the human vanilloid receptor TRPV1; TRPV1-expressing cells, Fluo-8 calcium influx, capsaicin EC20 potentiation; potentiation, % at 8.33 µM; Q8NER1; 320,000 compounds, 0.02% hits; in the data active = potentiation above about 80%; inconclusive = between about 30% and that limit; note: 0% is about no effect
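TRPV1-expressing cells were cultured overnight at 35.5C and loaded with Fluo-8 calcium dye for 40 to 90 min at room temperature. After a 10 s baseline, compound was added and calcium influx was read kinetically for 3 min (ex 480/em 520 nm).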
TRPV1 agonist: activates the human vanilloid receptor TRPV1; 320,000 compounds, 0.19% hits; TRPV1-expressing cells, Fluo-8 calcium influx, agonist mode; activation, % at 8.33 µM; in the data active = activation above about 80%; inconclusive = between about 30% and that limit; note: 0% is about no effect
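Cells expressing TRPV1 were dye-loaded with Fluo-8 and read kinetically: 10 s baseline, 3 min after compound (agonist portion), then 2 min after EC20 capsaicin (allosteric enhancer portion). Calcium-bound dye fluorescence at 480/520 nm.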
TRPML1 agonist: human mucolipin-1 channel agonism; 410,000 compounds, 0.12% hits; activation, % (test concentration not listed); TRPML1-expressing cells, Ca2+ dye fluorescence, FDSS; AID 624414; in the data active = activation above about 50%; inconclusive = mostly about 30% to 49%; note: 0% is about no effect
Target sequence (Q9GZU1 whole entry, looked up): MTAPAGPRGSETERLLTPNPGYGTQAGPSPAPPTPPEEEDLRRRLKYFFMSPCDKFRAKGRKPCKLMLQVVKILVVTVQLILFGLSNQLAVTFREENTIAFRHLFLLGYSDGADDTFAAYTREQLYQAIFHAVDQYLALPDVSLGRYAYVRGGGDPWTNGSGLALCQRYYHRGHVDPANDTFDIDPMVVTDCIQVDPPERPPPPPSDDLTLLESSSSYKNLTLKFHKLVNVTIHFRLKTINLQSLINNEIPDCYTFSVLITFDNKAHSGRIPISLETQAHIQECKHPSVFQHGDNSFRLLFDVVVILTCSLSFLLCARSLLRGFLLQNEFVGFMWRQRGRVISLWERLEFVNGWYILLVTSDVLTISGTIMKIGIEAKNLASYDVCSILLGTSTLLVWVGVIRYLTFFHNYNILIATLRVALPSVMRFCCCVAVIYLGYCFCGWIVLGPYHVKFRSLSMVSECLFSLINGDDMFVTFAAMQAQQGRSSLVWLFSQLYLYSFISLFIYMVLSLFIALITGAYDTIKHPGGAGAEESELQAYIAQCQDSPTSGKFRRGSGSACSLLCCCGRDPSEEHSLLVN
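Tet-induced TRPML1-DL cells, 1,500 per well, cultured overnight, were loaded with a no-wash Ca2+ dye for 45–90 min. Calcium fluorescence was recorded on the FDSS for 110 s after compound addition, before the EC80 agonist (4 uM 54-4) was added.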
TRPML1 inh: blocks the human TRPML1 channel; activity change, negative = inhibition, % (test concentration not listed); 390,000 compounds, 0.02% hits; TRPML1-inducible cells, Ca2+ dye fluorescence, FDSS; hits give low values; inhibition of EC80 agonist-evoked calcium signal; in the data active = activity change below about -50%; inconclusive = between about -30% and that limit;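 note: stimulus is agonist 54-4 at its EC80 concentration; % is set by controls: 0 for no effect and ±100 for the full control effect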
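TRPML1-DL cells, Tet-induced overnight (~16 h, 37 °C) at 1,500 cells/well, were loaded with Ca8 no-wash dye plus quencher for 45-90 min at room temperature. Compounds were pinned during FDSS kinetic reading; agonist 54-4 at EC80 (4 uM final) then added.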
Active calls of the source: *; ? = inconclusive; . = no result given.

SMILES	TRPV1 potentiator	TRPV1 agonist	TRPML1 agonist	TRPML1 inh
Cc1cc(C)cc(Nc2cc(=O)n(C3CCCCC3)c(=O)[nH]2)c1	15	-2	0	7
CC(C)(C)c1cc(C(=O)Nc2ccc(F)cc2)n(Cc2ccc(F)cc2)n1	-23	88*	1	6
C/C(Cl)=C\Cn1c(=O)c2c(nc3n2CCS3)n(C)c1=O	-13	1	-1	1
CCC(=Nc1ccccc1)C1=C(O)CCCC1=O	0	-3	0	2
COC(=O)c1cccc(NC(=S)NCc2ccc(Cl)cc2)c1	6	82*	3	-4
COc1ccc(NC(=O)c2oc3ccccc3c2CSC)cn1	-14	?	2	38
CCOc1ccc(OCCC(=O)OCC(=O)Nc2cc(S(=O)(=O)N3CCOCC3)ccc2C)cc1	-11	2	0	13
COC(=O)c1nc(-c2ccccc2)n[nH]1	1	-3	0	-3
Cc1ccc(C(=O)NC(=S)NNC(=O)c2ccccc2)cc1	-19	25	69*	-14
Cc1ccc(NC(=O)c2ccc3c(c2)OCCO3)cc1C	-30	85*	0	4
Cc1ccc(SCCNC(=O)c2ccccc2F)cc1	-29	80*	.	.
COc1ccc(C)cc1N(C(=O)c1snc(C(N)=O)c1N)C(C(=O)NC1CCCC1)c1ccc(F)cc1 (centres undefined)	10	99*	2	3
O=C(Nc1nnc(-c2ccc(Cl)cc2)o1)c1nc2ccccc2s1	0	21	87*	-16
COc1ccccc1N1CCN(C2CCCCC2NS(=O)(=O)c2ccc(Cl)cc2)CC1 (centres undefined)	-1	19	0	82
CCS(=O)(=O)N1CCC(C(=O)NC2CCCCCCC2)CC1	-2	0	0	-6
O=C(/C=C/c1cccs1)Nc1ccncc1	-17	?	-1	7
Cc1ccc(C(=O)NNC(=S)NC(=O)c2ccc(Cl)cc2Cl)cc1	-19	21	72*	4
COc1ccc2[nH]c3c(c2c1)CCN1C(=O)C(CC(=O)NCCc2ccccn2)C[C@H](C(=O)N2CCCCC2)[C@@]31C (some centres undefined)	.	.	-1	-8
Cc1c(F)cccc1NC(=O)CSCC(=O)Nc1ccccc1	-4	-5	1	-55*
Cc1ccc(C(=O)NNC(=S)NC(=O)c2ccccc2)cc1	.	.	0	-12
O=C(NC(=S)Nc1cccc2cc(O)ccc12)c1ccco1	0	16	2	-59*
COc1cc(NC(=O)c2ccccc2)c(OC)cc1NC(=O)Cc1cccs1	3	15	2	-4
COc1ccc(CCNC(=O)Nc2nnc([C@H]3C[C@H](O)[C@@H](CO)O3)s2)cc1OC	.	.	0	.
CCCCc1ccc(NC(=S)N2CCC(O)CC2)cc1	14	85*	1	0
COc1cc(/C=N/NC(=O)CCc2ccccc2)ccc1O	0	-1	0	-28
SMILES	TRPV1 potentiator	TRPV1 agonist	TRPML1 agonist	TRPML1 inh
COc1ccc(N/C(N)=N/c2nc(C)cc(C)n2)cc1	.	.	?	-3
Cc1cc(C)nc(/N=C(\N)Nc2ccc(OCc3ccccc3)cc2)n1	-4	30	81*	5
O=C(Nc1ccc(Cl)cn1)C1C(c2ccccc2)C1(Cl)Cl (centres undefined)	-7	?	-1	-11
O=C(Nc1ccc(C2SCCS2)cc1)c1ccccc1	-6	86*	2	0
C=CCOc1ccc(/C=C2\SC(N3CCCCC3)=NC2=O)cc1	14	82*	2	-14
C/C(=N\Nc1ccc([N+](=O)[O-])cc1[N+](=O)[O-])c1ccc(-n2nncc2C(C)(C)C)cc1	8	-2	76*	-2
O=C(CCCOc1ccc(Cl)cc1)N1CCCCC1	-14	90*	1	-1
O=S(=O)(Nc1ccccc1N1CCCCC1)c1ccc(Cl)s1	-29	15	97*	-24
CC(=O)Nc1cccc(C(=O)/C=C/c2ccc(N(C)C)cc2)c1	-12	80*	72*	?
Cc1nc2ccccc2c(=O)n1NC(=O)C1CC1C (centres undefined)	-7	0	-1	-2
Cc1sc2ncnc(N/N=C/c3cccc(O)c3)c2c1C	-4	5	-2	-9
CCNC(=O)NS(=O)(=O)c1cnccc1Nc1cccc(Cl)c1	3	0	0	-3
CC1CC(C)CN(C(=O)c2ccc(S(=O)(=O)N3CCCCC3)cc2)C1 (centres undefined)	-8	?	0	13
CC(C)C[C@H]1CN=C(Nc2ccccc2)N1CCc1cccc(F)c1	.	.	80*	9
CN1CCC/C1=C/C=C1\SC(=S)NC1=O	-3	30	58*	-18
CCOC(=O)CN(c1cccc(C(C)=O)c1)S(C)(=O)=O	-2	-3	1	-6
N/C(=N\OC(=O)C12CC3CC(CC(C3)C1)C2)c1ccncc1	-7	29	61*	12
Cc1cccc(NC(=O)c2ccc(S(=O)(=O)C(F)F)cc2)c1C	12	87*	1	-5
Cc1cc([N+](=O)[O-])ccc1NC(=S)NC(=O)C(c1ccccc1)c1ccccc1	-2	-2	0	-14
N#C/C(=C/c1ccc(N2CCOCC2)o1)C(=O)Nc1ccccc1	-14	?	83*	-17
CC1(C)CC(=O)C(C=NCc2ccccn2)=C(O)C1	15	0	1	36
O=C(Nc1ccccn1)c1cccc(S(=O)(=O)N2CCOCC2)c1	9	9	0	80
Cn1c(=O)c2c(nc(N3CCOCC3)n2CC(=O)C23CC4CC(CC(C4)C2)C3)n(C)c1=O	3	2	0	-13
Cc1ccc(C(=O)NCCc2ccccc2)cc1	-12	84*	.	.
COc1ccc(/C=N/NC(=O)c2cc(C)n(-c3ccccc3)c2C)cc1OC	-7	?	0	-17
SMILES	TRPV1 potentiator	TRPV1 agonist	TRPML1 agonist	TRPML1 inh
Cc1cccc(-c2noc(CCC(=O)Nc3ccc(C(N)=O)cc3)n2)c1	4	81*	4	9
O=c1oc2c(CN3CCCCC3)c(O)ccc2cc1-c1nc2ccccc2[nH]1	-33	85*	19	11
COC(=O)c1cn(NC(=O)c2ccc(OC)c(OC)c2)c(=O)c2ccccc12	?	-2	1	18
COc1ccc(S(=O)(=O)N2CCOC2CNC(=O)C(=O)NCCc2ccccc2)cc1OC (centres undefined)	-23	-7	0	-1
O=C(Nc1ccc(Cl)cc1)c1csc(-c2ccncc2)n1	-10	26	1	9
CC(C)CN(CC(C)C)S(=O)(=O)N1CCC(C(=O)NC2CCCCCCC2)CC1	5	84*	5	-11
N#CC1(P(=O)(c2ccccc2)c2ccccc2)CCCC1	111*	-4	7	25
CCN1C(=O)[C@@H]2[C@H](C1=O)[C@@H]1C(=O)Nc3ccccc3C(=O)N1[C@@H]2c1ccc(Br)cc1	106*	-2	0	0
